This note sets out measurements from PubChem BioAssay (NCI).

Common to all, as to test: NCI-60 one-dose screen, 48 h (100 = growth as untreated, 0 = no growth, -100 = all killed)
Holding throughout (details): 10 µM

The subject of assay [1] is DU-145 prostate.
For assay [2], the system named is K-562 leukemia.
For assay [3], the system named is MALME-3M melanoma.
The test system of assay [4] is MDA-MB-231 breast.
Assay [5] concerns RXF 393 renal.
The subject of assay [6] is SF-268 CNS.
The subject of assay [7] is SF-295 CNS.
In assay [8] the test system is SF-539 CNS.
Assay [9] has as its system UACC-257 melanoma.
Assay [10] has as its system M14 melanoma.

The structures appear in SMILES notation. Compounds without any hit were thinned out: in the full panel of roughly 83,000, 20% have a hit.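 Note: values are percent growth. 100 is the growth of untreated cells, values between 100 and 0 indicate rising inhibition; between -100 and 0 indicates cell death.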 A number with no mark means an inactive call. Activity calls are given as the source filed them. How the source made its calls: active means growth percent below 10; inactive means the rest.

Take `COc1ccc(CCN2C(=O)/C(=C/c3csc(C#N)n3)SC2=S)cc1`: the growth is 0.405% (active) in assay [1]; 1.79% (active) in assay [2]; 7.27% (active) in assay [3]; 15.8% in assay [4]; -3.89% (active) in assay [5]; 33.2% in assay [6]. Moreover, the growth in assay [7] was 77.5%; in [8], -17.3% (active); in assay [9], -35.3% (active); in assay [10], -40.6% (active).
As for `O=C(Nc1ccc(I)cc1)Nc1nc2ccc([N+](=O)[O-])cc2s1`, the growth is -100% (active) in assay [1]; -82.8% (active) in assay [2]; -99.7% (active) in assay [3]; -100% (active) in assay [4]; -95.1% (active) in [5]; -83.7% (active) in assay [6]. Also, the growth is -95.4% (active) in assay [7], -99.7% (active) in assay [8], -91% (active) in assay [9] and -100% (active) in assay [10].
In the case of `Cc1ccc(/C(N)=N/c2sc(-c3ccccc3)nc2-c2ccccc2)cc1`, the growth in assay [1] is 89%; in assay [2], 28.5%; in [3], 89.2%; in assay [4], 82.5%; in [5], 82.7%; in assay [6], 79.2%. Besides, the growth in assay [7] was 77.6%; in [8], 79.7%; in assay [9] it was 93.9%; in [10], 79.6%.
Consider `Nc1nnc(-c2c[nH]c3ncccc23)c(-c2c[nH]c3ccc(Br)cc23)n1`, for which the growth in assay [1] was 62.4%; in [2], 32.9%; in assay [3] it was 46.8%; in [4] it was 41.6%; in [5] it was 45.4%; in assay [6], 51.8%. For the same molecule, the growth is 41.9% in [7], 37.2% in assay [8], 82.1% in [9] and 50.3% in assay [10].
`O=C(Nc1cccc(-c2cn(-c3ccc4oc(=O)ccc4c3)nn2)c1)Nc1cc(C(F)(F)F)cc(C(F)(F)F)c1`: the growth was 30.2% in [1]; 9.1% (active) in [2]; 29.8% in [3]; 34.7% in [4]; -5.05% (active) in [5]; 62.2% in assay [6]. In addition, the growth was -45.7% (active) in assay [7], 19.1% in [8], 50.2% in assay [9] and 55.5% in assay [10].
On to `CS(=O)(=O)Nc1ccc(-c2ccc3c(c2)ncn3-c2ccc(NC(=O)Nc3ccc(Cl)c(C(F)(F)F)c3)cc2)cc1`, for which the growth in assay [1] is -4.47% (active); in assay [2], -26% (active); in assay [3] it was -80.8% (active); in [4] it was -84.6% (active); in [5], -57.5% (active); in assay [6] it was 2.56% (active). Further, the growth in [7] was -77.5% (active); in [8], -88.8% (active); in [9], -57.2% (active); in [10], -95.3% (active).
`N#Cc1c(-c2ccc(F)cc2)nc(SCc2ccc([N+](=O)[O-])cc2)nc1N1CCOCC1`: the growth was 73.3% in [1]; 76.9% in assay [2]; 42.8% in [3]; 47.1% in [4]; 9.79% (active) in assay [5]; 49.3% in assay [6]. Moreover, the growth in assay [7] was 41.5%; in assay [8], 26.2%; in assay [9], 54.2%; in assay [10] it was 87.7%.
`N#Cc1c(-c2ccc(F)cc2)nc(SCc2ccc(F)cc2)nc1N1CCOCC1`: the growth was 77.8% in [1]; 83.8% in assay [2]; 58.6% in assay [3]; 50.5% in assay [4]; 41.6% in assay [5]; 43.4% in assay [6]. Besides, the growth is 36.9% in assay [7], 49% in [8], 77.1% in assay [9] and 92.2% in [10].
`CN1CCCN(Cc2ccc(C(=O)Nc3cccc(Nc4ccc5cc(O)ccc5n4)c3)cc2C(F)(F)F)CC1`: the growth in assay [1] was 73.7%; in assay [2], 14.8%; in [3] it was 51%; in [4], 34.9%; in assay [5], 60.8%; in assay [6] it was 62.5%. Further, the growth was -68.5% (active) in assay [7], 41.8% in assay [8], 59.8% in assay [9] and 47.2% in [10].
Regarding `COC[C@@H](CC(C)C)N=C1NC(=O)/C(=C/c2ccc3ncoc3c2)N1`, the growth was 22.6% in assay [1]; 14.4% in assay [2]; 32.5% in assay [3]; 12.3% in assay [4]; -8.35% (active) in [5]; 22% in assay [6]. Also, the growth in assay [7] was 34.4%; in [8], -5.08% (active); in assay [9], 11.5%; in [10] it was 41%.
For the molecule `CC1=C2C(=C[C@@](C)(CO)[C@@H]2O)/C(=N\N)[C@](C)(O)C12CC2`, the growth in assay [1] is 1.63% (active); in assay [2] it was 19.3%; in assay [3], -76.2% (active); in [4], -21% (active); in assay [5], -90.5% (active); in [6], -3.67% (active). Further, the growth in assay [7] was -14.8% (active); in [8], -75.8% (active); in assay [9], -49.4% (active); in assay [10], 5.88% (active).
Take `O=C1NC(=NC2CCCCCC2)N/C1=C\c1ccc2ncoc2c1`: the growth in assay [1] is 31.1%; in assay [2], 38.1%; in assay [3], 66.4%; in assay [4], 50.9%; in assay [5], -8.82% (active); in [6], 35%. For the same molecule, the growth in [7] is 47.5%; in assay [8] it was -2.22% (active); in assay [9], 48.7%; in assay [10], 64.4%.
For `COc1ccc(-c2ccc(/C=N/NC(=O)c3[nH]c4ccc(Br)cc4c3-c3ccccc3)s2)cc1`, the growth in assay [1] was 104%; in [2], 87.6%; in assay [3], 115%; in assay [4], 59.5%; in [5] it was 74.2%; in assay [6], 60%. The growth is 71.6% in assay [7], 71.7% in [8], 106% in assay [9] and 106% in assay [10].
